# Data taken from ChEMBL document CHEMBL1157539, “Thousands of chemical starting points for antimalarial lead identification” (Nature, 2010).
# Key:
# Format in all cases: functional
# Plasmodium falciparum [1] = assay: GSK_TCMDC: Inhibition of Plasmodium falciparum 3D7 in whole red blood cells, using parasite LDH activity as an index of growth. Test compounds present at 2uM
# Plasmodium falciparum [2] = assay: GSK_TCMDC: Inhibition of Plasmodium falciparum Dd2 in whole red blood cells, using parasite LDH activity as an index of growth. Test compounds present at 2uM
# HepG2 = assay: GSK_TCMDC: Percent inhibition of human HepG2 cell line. Test compounds present at 10uM.
SMILES,Inhibition (Plasmodium falciparum [1]) [%],Inhibition (Plasmodium falciparum [2]) [%],Inhibition (HepG2) [%]
O=C(Nc1ccc(Cl)cc1)c1cc(Cl)ccc1NC(=O)C1(c2ccc(Cl)cc2)CCCC1,85,29,13
Cl.O=C(O)CCCN1CCCC(=C(c2ccccc2)c2ccccc2)C1,82,2,0
Nc1ncc(-c2ccccc2)cc1/C=C/c1cccnc1,91,9,33
CCn1c(SCc2ccc(F)cc2)nc2sc3c(c2c1=O)CCN(C)C3,95,81,2
CCCNS(=O)(=O)c1ccc(NC(=O)C(C)Oc2ccc([N+](=O)[O-])cc2)cc1 (stereo unspecified),100,37,3
Clc1ccc2c(NCc3ccccn3)ccnc2c1,99,99,0
COc1ccc(C=CC(=O)Nc2ccc(N3CCCC3)cc2)cc1.Cl,81,9,0
CC(C)(C)c1ccc(NC(=O)c2cccc(CN3CCCN(Cc4ccc(F)cc4)CC3)c2)cc1.O=C(O)C(F)(F)F,88,2,35
CN1CCCC(CN2CCN(Cc3ccc(-c4cccc(-c5nc6cc(F)ccc6[nH]5)c4)cc3)CC2)C1.O=C(O)C(F)(F)F (stereo unspecified),100,99,92
COCCNCc1cccc(-c2ccc3c(Nc4ccc(Oc5cccnc5)cc4)ccnc3c2)c1,100,99,58
Oc1ccc(Nc2ccnc3cc(Cl)ccc23)cc1,100,97,0
Cc1nc(NCCCn2ccnc2)cc(-c2cncc(-c3ccc(OC(F)(F)F)cc3)c2)n1,99,11,2
